# PubChem BioAssay AID651674 (The Scripps Research Institute Molecular Screening Center, 2012)
# Out of some 2,200 compounds screened, about 1,700 (77%) were called active. The set was probably picked from earlier hits. The list is a sample of the results. Values without a mark were called inactive.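 How the source made its calls: active means mean inhibition across replicate wells exceeding the computed hit threshold (cut at about 13% in these data); inactive means the rest.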
# Target: Hepatocyte nuclear factor 4-alpha (Homo sapiens) (UniProt P41235)
# Sequence (P41235 whole entry, looked up, the tested form may be a part): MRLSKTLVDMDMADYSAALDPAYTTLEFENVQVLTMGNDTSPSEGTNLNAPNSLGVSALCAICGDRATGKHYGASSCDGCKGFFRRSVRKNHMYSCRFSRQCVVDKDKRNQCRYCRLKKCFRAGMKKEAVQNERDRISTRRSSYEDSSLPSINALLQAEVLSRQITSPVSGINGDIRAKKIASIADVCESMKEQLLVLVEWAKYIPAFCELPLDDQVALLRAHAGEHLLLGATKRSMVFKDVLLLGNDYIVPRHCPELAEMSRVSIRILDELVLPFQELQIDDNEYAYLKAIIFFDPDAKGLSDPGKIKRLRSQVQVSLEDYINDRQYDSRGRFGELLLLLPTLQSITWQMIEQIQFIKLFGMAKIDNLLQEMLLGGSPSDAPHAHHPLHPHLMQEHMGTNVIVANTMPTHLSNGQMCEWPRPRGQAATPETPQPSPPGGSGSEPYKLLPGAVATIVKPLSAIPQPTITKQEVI
# Assay: HNF4 dimerization inhibitors, counter-screen for ABHD5-PLIN5 interaction inhibitor project, biochemical, split-luciferase complementation, luminescence (AID 651674);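 further: light from luciferase halves that rejoin when HNF4 fusion proteins dimerize; 0% = DMSO only wells and the 100% control is not given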
# Conditions: at 4 µM, hits give high values
row,Compound,inhibition
1,Cc1ccc2nc(-c3ccco3)c(Cc3cccc(Cl)c3)n2c1,49.6% (active)
2,O=C(Nc1nc(-c2ccco2)c(-c2ccco2)s1)c1ccco1,77.9% (active)
3,Cn1sc(=O)c2cc(S(=O)(=O)NC3CC3)ccc21,106% (active)
4,CCN(CC)CCN(C(=O)c1ccc2c(c1)CCCC2)c1nc2c(OC)cccc2s1,11.7%
5,CCS(=O)(=O)Nc1ccc(C2=NN(S(=O)(=O)c3ccc(F)cc3)C(c3ccco3)C2)cc1 (configuration not stated),9.93%
6,O=c1[nH][nH]c2c1[C@H](c1ccc(Cl)cc1)O[C@H](CCc1ccccc1)C2,12%
7,CCC(C(=O)OCCN(CC)CC)c1ccccc1 (configuration not stated),32.3% (active)
8,Cc1cccc(C)c1NC(=O)C(Cl)C(=O)c1ccccc1 (configuration not stated),58.4% (active)
9,NC(=O)c1nsc(C(=O)N(CC(=O)NCc2ccc(F)cc2)Cc2ccco2)c1N,2.04%
10,O=C(NC1CCCCC1)C(c1cc2ccccc2o1)n1c(=O)c(-c2ccco2)nc2ccccc21 (configuration not stated),12.5% (active)
11,c1ccc(CCC2=NCCn3cccc32)cc1,4.26%
12,O=C(NCCOCc1ccc(Cl)cc1)c1ncn[nH]1,2.01%
13,Cc1cc(-c2n[nH]c(=S)n2/N=C/C(Br)=C/c2ccccc2)n[nH]1,86.5% (active)
14,C[C@@H]1C[C@@H]2O[C@H]2/C=C\C=C\C(=O)Cc2c(Cl)c(O)cc(O)c2C(=O)O1,47.9% (active)
15,CSc1nnc(NC(=O)c2nc(S(=O)(=O)Cc3ccc(C)cc3)ncc2Cl)s1,50.1% (active)
16,COc1ccccc1C1/C(=C(/O)c2ccc(C)cc2)C(=O)C(=O)N1Cc1ccco1 (configuration not stated),10.7%
17,COc1ccc(-n2cc(CNC3CCOCC3)c(-c3cccc(F)c3)n2)cc1,-1.5%
18,COc1ccccc1-n1nnnc1S(=O)(=O)Cc1ccc(Cl)cc1,32.1% (active)
19,COc1ccc2c(c1OC)C(=O)OC2Nc1nc(-c2ccccc2)cs1 (configuration not stated),56.7% (active)
20,CCOC(=O)C(=Cc1ccccc1)C(=O)c1ccccc1,97% (active)
21,O=C1C(Cl)=C(Oc2ccccc2)C(=O)c2ccccc21,105% (active)
22,O=C1/C(=C\c2ccc([N+](=O)[O-])cc2)CS(=O)(=O)C/C1=C/c1ccc([N+](=O)[O-])cc1,108% (active)
23,O=C(NNc1ccccn1)c1ccc(Cl)nc1,-6.91%
24,COc1ccc2c(c1)c(=Cc1ccc(N(C)C)cc1)c1cc(-c3ccccc3)[n+](C)n12,18.1% (active)

row,Compound,inhibition
1,O=c1[nH]c(/C=C\c2cccc(C(F)(F)F)c2)nc(O)c1[N+](=O)[O-],73.2% (active)
2,Cc1ccn(C(CC(=O)c2ccc(Br)cc2)C(=O)O)n1 (configuration not stated),38.9% (active)
3,CC1Cc2ccccc2N1CC(=O)Nc1ccc(S(N)(=O)=O)cc1 (configuration not stated),-0.75%
4,COc1ccc(/C=C/C(=O)c2ccc(NS(=O)(=O)c3ccc(C)cc3)cc2)cc1O,54.5% (active)
5,CC1(Oc2ccccc2-c2ccno2)CCN(Cc2ccc(-c3ccccc3)o2)C1 (configuration not stated),48.5% (active)
6,N#Cc1ccccc1S(=O)(=O)N1CCN(Cc2c(O)ccc3ccccc23)CC1,86.6% (active)
7,O=C(Nc1ccccc1Cl)/C(Cl)=C(\Cl)S(=O)c1ccccc1 (configuration not stated),108% (active)
8,O=C(Cn1nc(CNc2ccc(Cl)cc2)[n+]2c1CCCCC2)c1ccc(Cl)cc1,6.95%
9,COC(=O)C1(C)NC(c2ccccc2OC)C2C(=O)N(c3ccccc3)C(=O)C21 (configuration not stated),2.83%
10,Cc1ccc(NC(=O)c2cc(-c3ccc(C)o3)nc3ccccc23)nc1,44.1% (active)
11,Cc1ccc(CS(=O)(=O)c2ncc(Cl)c(C(=O)Nc3nnc(C)s3)n2)cc1,91.8% (active)
12,O=C1C=C(c2ccc(Cl)cc2)C(=O)N1Nc1ccccc1,107% (active)
13,Cc1cccc(NC(=O)c2ccc3nsnc3c2)c1C,-0.5%
14,C=C(C)C(=O)O[C@H]1C/C(C)=C\C(=O)/C=C(\C)[C@H](O)[C@@H]2OC(=O)C(=C)[C@@H]21,54.8% (active)
15,CC(C)(C)C1C/C(=C/c2ccco2)C(=O)/C(=C/c2ccco2)C1 (configuration not stated),78.9% (active)
16,O=C1C=CC(=O)N1c1ccc(N2CCCCC2)cc1,101% (active)
17,CCN1/C(=C\c2ccc3ccccc3[n+]2CC)Sc2cc(C)ccc21,22.4% (active)
18,CC1(C(=O)NCc2cccc3ccccc23)CCN1Cc1ccc(-c2ccccc2)o1 (configuration not stated),40.2% (active)
19,C=C1C(=O)[C@]23C[C@H]1CCC2[C@@]1(C)C(C[C@@H]3O)[C@](C)(C(=O)O)CC[C@@H]1O (some centres not stated),85.8% (active)
20,Cc1[nH]c(=O)c(C(=O)/C=C/c2ccccc2)c2c1CCCC2,37.9% (active)
21,COC(=O)/C=C\C(=O)Nc1cccc([N+](=O)[O-])c1,109% (active)
22,CCn1c(SC)nc(O)c(C(c2ccc(OC)c(O)c2)c2c(O)nc(SC)n(CC)c2=O)c1=O,52.2% (active)
23,Cc1cccc(NC(=O)c2nc(S(=O)(=O)Cc3ccccc3)ncc2Cl)c1,85.1% (active)
